Shown are actives, neighbours in structure and some others; about 6.8% of the full set was active somewhere.
A340 absorber: compound absorbs light at 340 nm. compound absorbance at 340 nm, fold over control. fold change at 10 µM. 65,000 tested, under 10 active. AID 708;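 active means at 10 µM dose, initial 340 nm absorbance at least 2 fold that of control wells; inactive means change under 2 fold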;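 further: initial absorbance extrapolated from kinetic A340 decline of NADH oxidation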
PMK inhibit: inhibitors of Streptococcus pneumoniae phosphomevalonate kinase | inhibition, % at 10 µM | hit rate 0.49% among 65,000 | AID 539 | purified PMK, PK/LDH-coupled NADH absorbance 340 nm;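 active means top-ranked compounds by inhibition in the single 10 µM screen, taking a fixed number of the strongest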;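 further: 0% = full reaction with DMSO carrier and 100% = background rate without enzyme reaction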
DPM-DC inhibit: inhibitors of Streptococcus pneumoniae diphosphomevalonate decarboxylase | purified DPM-DC, PK/LDH coupled NADH fluorescence | calls only at 10 µM | hit rate 0.49% among 65,000 | AID 556;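 active means the 320 compounds with the highest percent inhibition in the single-dose primary screen, excluding strongly autofluorescent ones, cut at about 32% in these data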;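 further: kinetic rate of NADH fluorescence loss reporting ADP formed by the decarboxylase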
Fluor 339 460: intrinsic fluorescence of library compounds, ex339/em460 – biochemical, MLSMR library, data from DPM-DC assay, artefact control, profiling panel | fluorescence fold increase at 10 µM | hit rate 5.5% among 65,000 | compound autofluorescence, ex339/em460 nm, NADH buffer; active compounds read high; 1 = no-compound wells, NADH background;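 active means at 10 µM, mean starting fluorescence two-fold or more over control wells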;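 further: signal is the first read of a kinetic run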
MK inhibit: inhibitors of Streptococcus pneumoniae mevalonate kinase; hit rate 0.48% among 65,000; purified MK, PK/LDH-coupled NADH absorbance 340 nm; AID 555; inhibition, % at 10 µM;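 active means ranked among the strongest by inhibition in the single 10 µM screen, a fixed top-ranked set picked for dose follow-up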
NADH enzymes: blocks coupling enzymes of NAD/NADH assays; coupled PK/LDH NADH assays, four targets; IC50, µM (titrated, usually from 10 µM), for the others: at the top dose inhibition; hit rate 0.02% among 65,000; AID 774;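 active means single-dose screening hits from any of four coupled enzyme assays that gave an IC50 when retested across doses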;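 further: the DPM-DC format reads NADH fluorescence rather than 340 nm absorbance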
* = called active by the depositor; i = inactive; nt = not tested or not shown; + = active, no number.

SMILES | A340 absorber | PMK inhibit | DPM-DC inhibit | Fluor 339 460 | MK inhibit | NADH enzymes
N=c1c(C(=O)NCc2ccc(F)cc2)cc2c(=O)n3ccccc3nc2n1Cc1ccco1 | 1.07 | 7.0 | i | 2.72* | 0.0 | 7.0%
Clc1cccc(Nc2ncnc3c2cnn3-c2ccccc2)c1 | 1.04 | 6.0 | i | 2.12* | 1.0 | 2.0%
CCOC(=O)c1[nH]c2ccc(OCC)cc2c1NC(=O)CN1CCCC(C)C1 (stereo not drawn) | 1.06 | 6.0 | nt | 3.89* | 3.0 | 5.0%
Nc1nc(N2CCOCC2)nc2ccccc12 | 1.01 | 2.0 | nt | 3.95* | 12.0 | 7.0%
COc1ccccc1N1CC(O)=C(c2nc3ccccc3c(=O)[nH]2)C1=N | 1.04 | 7.0 | i | 2.49* | 22.0 | 7.0%
COc1cc(C(=O)N2CCCN(c3nc4cc(C)ccc4cc3C#N)CC2)cc(OC)c1OC | 1.04 | 12.0 | i | 1.92 | nt | 10.0%
Fc1ccc(CN2CCSCC2)cc1Br | 1.05 | 2.0 | i | 1.1 | 0.0 | 1.0%
CCOc1ccc2nc(C)cc(C(=O)O)c2c1 | 0.99 | 5.0 | nt | 3.75* | 8.0 | 7.0%
Cc1[nH]n2c(=O)cc(C(C)(C)C)nc2c1-c1ccccc1 | 1 | 13.0 | i | 2.34* | 12.0 | 16.0%
CCOC(=O)c1cn(CC)c2cc(N3CCSCC3)c(F)cc2c1=O | 1.07 | 12.0 | i | 2.86* | 9.0 | 17.0%
CC1CCN(C(=O)CSc2ccc3nnc(-c4ccccc4)n3n2)CC1 | 0.99 | 7.0 | i | 2.25* | 5.0 | 5.0%
CSc1ncc(Cl)c(C(=O)Nc2nnc(SC)s2)n1 | 1.04 | 0.0 | + | 1 | 8.0 | 32.0%
COc1ccc(-c2cc(C(F)F)n3ncc(C(=O)N4CCSCC4)c3n2)cc1 | 1.2 | 8.0 | nt | 3.46* | 15.0 | 12.0%
c1ccc(Cn2nnc3c(N4CCCCCC4)ncnc32)cc1 | 0.97 | 0.0 | i | 1 | 6.0 | 3.0%
CCCCn1c(N2CCC(Cc3ccccc3)CC2)nc2c1c(=O)[nH]c(=O)n2C | 0.99 | 7.0 | i | 1.06 | 8.0 | 5.0%
COCCNC(=O)c1c(N)sc2c1CCCC2 | 1.03 | 12.0 | i | 2.12* | 2.0 | 11.0%
COC(=O)Nc1nnc(-c2ccncc2)s1 | 1.1 | 4.0 | nt | 3.7* | 10.0 | 7.0%
Nc1ccc2oc(-c3ccccn3)nc2c1 | 1.12 | 11.0 | i | 1.12 | 0.0 | 4.0%
OCCN1CCOCCN(CCO)CCOCC1 | 1.04 | 3.0 | i | 1.1 | 5.0 | 3.0%
CC1(C)NC(=O)N(c2ccccc2Cl)C1(C)NO (stereo not drawn) | 1.03 | 6.0 | i | 1.08 | 9.0 | 5.0%
Cc1oc2cc(O)ccc2c(=O)c1N1C(=O)c2ccccc2C1=O | 1.14 | 0.0 | + | 1.79 | 4.0 | 13.0%
CC(C)C(=O)N(Cc1cc2ccccc2[nH]c1=O)C(C)C | 1.03 | 6.0 | i | 1.25 | 9.0 | 5.0%
COc1cccc2cc(C(=O)N3CCN(c4ccccc4F)CC3)c(=O)oc12 | 1.04 | 29.0* | i | 1.16 | 0.0 | 10.0%
Cc1cc(C)nc(NC(=O)CN2C(=O)c3ccccc3C2=O)n1 | 1.04 | 0.0 | i | 1.13 | 4.0 | 1.0%
CC12CCC(C(=O)N3CCN(c4ccccc4)CC3)(CC1=O)C2(C)C (stereo not drawn) | 0.99 | 9.0 | i | 1.07 | 8.0 | 6.0%
SMILES | A340 absorber | PMK inhibit | DPM-DC inhibit | Fluor 339 460 | MK inhibit | NADH enzymes
COC(=O)c1c(N)n(-c2cc(OC)cc(OC)c2)c2nc3ccccc3nc12 | 1 | 9.0 | nt | 3.42* | 2.0 | 3.0%
Cc1cc(NC(=O)CSc2cn(C)c3ccccc23)no1 | 1.03 | 8.0 | i | 1.07 | 4.0 | 5.0%
COc1ccc(Cn2nnnc2C(c2ccccn2)N2CCN(c3cc(Cl)ccc3C)CC2)cc1 (stereo not drawn) | 1 | 28.0* | i | 1.01 | 4.0 | 3.0%
CCOc1ccc(N(C)S(=O)(=O)c2ccc3[nH]cc(C(=O)NCC4CCCO4)c(=O)c3c2)cc1 (stereo not drawn) | 1.04 | 0.0 | i | 1.13 | 8.0 | 1.0%
CCCC(=O)Nc1cccc(NC(=O)CN2CCN(c3ccccc3OC)CC2)c1 | 1 | 27.0* | i | 1.03 | 4.0 | 3.0%
CCOC(=O)C(CC)Sc1nc2c(cnn2-c2ccccc2)c(=O)[nH]1 (stereo not drawn) | 1.04 | 6.0 | i | 1.21 | 13.0 | 7.0%
CCOC(=O)C1=C(N)n2c(s/c(=C\c3cccs3)c2=O)=C(C(=O)OCC)C1c1cccs1 (stereo not drawn) | 1.07 | 1.0 | i | 1.06 | 6.0 | 2.0%
O=C(Nc1ccccc1)N(CCCN1CCOCC1)Cc1cc2cc3c(cc2[nH]c1=O)OCCO3 | 1.04 | 13.0 | nt | 2.5* | 12.0 | 5.0%
CCCc1c(CC)c(=N)c2ccccc2n1C | 1.12 | 3.0 | nt | 3.45* | 8.0 | 6.0%
O=C(Nc1ccc(N2CCN(Cc3ccccc3)CC2)cc1)c1ncn[nH]1 | 1.1 | 1.0 | i | 1.08 | 4.0 | 7.0%
COC(=O)CSc1nnc(CNc2ccc(OC)cc2)n1C | 1.04 | 8.0 | i | 1.08 | 5.0 | 4.0%
CCOc1ccc(-c2nnc(-c3cccs3)o2)cc1OCC | 1.1 | 14.0 | nt | 3.7* | 9.0 | 12.0%
COc1cccc(NC(=O)c2nc3ncccn3n2)c1 | 1.04 | 8.0 | i | 1.08 | 4.0 | 4.0%
COc1ccc(CNC(=O)c2ccc(NC(=O)C3CCCO3)cc2)cc1 (stereo not drawn) | 1.04 | 0.0 | i | 1.17 | 4.0 | 1.0%
Cc1ccc(-c2cc(C(=O)Nc3cccnc3)c3ccccc3n2)o1 | 1.09 | 0.0 | nt | 2.2* | 15.0 | 8.0%
O=C(NCCCn1ccnc1)C1c2ccccc2Oc2ccccc21 | 1.02 | 9.0 | i | 1.23 | 9.0 | 7.0%
O=C(c1ccco1)c1nnn(Cc2ccccc2)c1-c1ccccc1 | 1.01 | 4.0 | i | 1.05 | 1.0 | 1.0%
COc1ccc2c(c1)cc1n2CCN=C1N | 1.07 | 4.0 | i | 2.82* | 10.0 | 10.0%
N#CC(C(=O)NC1CCCCC1)c1nc2ccccc2nc1N1CCCCC1 (stereo not drawn) | 1.05 | 41.0* | + | 1.82 | 31.0 | 55.0%
CCOC(=O)c1[nH]c2ccc(OC)cc2c1NC(=O)C(C)N1CCC2(CC1)OCCO2 (stereo not drawn) | 1.06 | 6.0 | nt | 3.8* | 9.0 | 8.0%
CCCCN1CCc2c([nH]c3c(C)cccc23)C1=O | 1.04 | 7.0 | i | 1.19 | 4.0 | 4.0%
Nc1nnc(Cc2ccc(Cl)cc2)s1 | 0.98 | 1.0 | i | 0.99 | 9.0 | 3.0%
COc1cc(S(=O)(=O)N2CCCC3(CCCCC3)C2)ccc1-n1cnnn1 | 1.04 | 0.0 | i | 2.84* | 6.0 | 3.0%
CC(CCc1ccccc1)NC(=O)CSc1nc(N)cc(N)n1 (stereo not drawn) | 0.99 | 0.0 | i | 1.04 | 4.0 | 2.0%
Cc1cc(OCC(=O)N2CCCC2)ccc1Cl | 1.04 | 1.0 | i | 1.12 | 1.0 | 1.0%

Compound activity as filed in PubChem BioAssay.
